Laboratory results published in PubChem BioAssay (NCI).
The panel holds about 83,000 compounds, 20% with a hit somewhere; the sample as a whole holds those more often.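 Interpretation: 100, growth as untreated; towards 0, rising growth inhibition; 0, no net growth; 0 to -100, cell death. Compounds scoring below 10 were considered active.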 The source made the active and inactive calls.

Columns and labels:
Experiment in all cases: NCI-60 one-dose screen, 48 h (100 = growth as untreated, 0 = no growth, -100 = all killed)
Conditions in all cases: 10 µM unless noted
[1] = test system: EKVX NSCLC
[2] = test system: SN12C renal
[3] = test system: UO-31 renal
[4] = test system: TK-10 renal
[5] = test system: ACHN renal
[6] = test system: CAKI-1 renal
[7] = test system: A498 renal
[8] = test system: CCRF-CEM leukemia
[9] = test system: MOLT-4 leukemia

Measured: growth

COC(=O)[C@]1(CCSC)N[C@H](c2cn(-c3ccccc3)nc2C)[C@@H]2C(=O)N(c3ccc(C)cc3)C(=O)[C@@H]21
inactive: [1] 106% | [2] 101% | [3] 77.5% | [4] 104% | [5] 90.7% | [6] 93.9% | [7] 77.2%

O=C1Cc2cc(CCN3CCN(CCOCCO)CC3)c(Cl)cc2N1Cc1ccc(-c2ccccc2-c2nn[nH]n2)cc1
inactive: [1] 47.4% | [2] 86.1% | [3] 79.5% | [4] 111% | [5] 84.1% | [6] 61% | [7] 59.9%

Clc1ccc(-c2nc(-c3cccs3)no2)c(Cl)c1
inactive: [1] 72.6% | [2] 101% | [3] 70.9% | [4] 71.4% | [5] 99.8% | [6] 82% | [7] 111% | [8] 86%

CCC[C@H](N[C@@H](C)C(=O)N1[C@H](C(=O)O)C[C@@H]2CCCC[C@@H]21)C(=O)OCC
inactive: [1] 111% | [2] 101% | [3] 77.4% | [4] 113% | [5] 90.8% | [6] 102% | [7] 98.9% | [8] 105% | [9] 115%

CCOC(=O)c1c2c(c(C)n1Cc1ccc(OC)cc1)-c1nc(N)ncc1CC2
inactive: [1] 98.8% | [2] 95.3% | [3] 90% | [4] 130% | [5] 106% | [6] 101% | [7] 111% | [8] 126%

Cc1nn(-c2ccc(Cl)cc2)c2nc3c(nc12)c(=O)oc1ccccc13
inactive: [1] 108% | [2] 101% | [3] 101% | [4] 107% | [5] 99.8% | [6] 98.3% | [7] 95%

CC(=O)O[C@H]1C(=O)[C@@]2(C)C([C@H](OC(=O)c3ccccc3)[C@]3(O)C[C@H](OC(=O)[C@H](O)[C@@H](NC(=O)c4ccccc4)c4ccccc4)C(C)=C1C3(C)C)[C@]1(OC(C)=O)CO[C@@H]1C[C@@H]2O (some centres undefined)
inactive: [1] 48.3% | [2] 38.1% | [3] 33.6% | [4] 20.6% | [5] 41% | [6] 44.7% | [7] 30.8% | [8] 14% | [9] 28.3%

Cc1ccc(NC(=O)CSc2nnc3n(Cc4ccccc4)c(=O)c4c(C)c(C(N)=O)sc4n23)cc1
inactive: [1] 91.7% | [2] 58.5% | [3] 81.9% | [5] 75.6% | [6] 91.7%
active: [4] -24.4% | [7] 6.08%

Cc1c(C(N)=O)sc2c1c(=O)n(Cc1ccccc1)c1nnc(SCC(=O)Nc3ccc(Cl)cc3)n21
active: [4] -22.9%
inactive: [1] 50.2% | [2] 50.8% | [3] 75.5% | [5] 32.7% | [6] 77% | [7] 40.1%

Cc1c(C(N)=O)sc2c1c(=O)n(Cc1ccccc1)c1nnc(S(=O)(=O)CC(=O)Nc3ccc(Cl)cc3)n21
inactive: [1] 43.6% | [2] 56% | [3] 87% | [4] 18% | [5] 10.1% | [6] 68.2% | [7] 22.6%

CCCCCCCC/C=C/CCCCCCCC1=NC(C)(C)CN1CC(C)O (centres undefined)
inactive: [1] 71.2% | [2] 54.9% | [4] 82.8% | [5] 28% | [6] 62% | [7] 76.9%
active: [3] -73.9% | [8] -37.9%

Cc1nn(-c2ccccc2)c2ncc3c(c12)C(=O)N(Cc1ccccc1)C3=O
inactive: [1] 37.3% | [2] 23.7%
active: [3] -30.5% | [4] -26% | [5] -21.7% | [6] -0.521% | [7] -10.2%

Cc1nn(-c2ccc(Br)cc2)c2nc3c(nc12)C(=O)C(=O)c1ccccc1-3
inactive: [1] 80% | [2] 95.5% | [3] 63.7% | [4] 140% | [5] 93.1% | [6] 94.9% | [7] 106%

CC[N+](C)(CC)CCCC(C)Nc1ccnc2cc(Cl)ccc12 (centres undefined)
inactive: [1] 109% | [2] 109% | [3] 91.4% | [4] 124% | [5] 114% | [6] 102% | [7] 100% | [8] 103%

O=C(CCc1nnc2sc(-c3ccc(Cl)cc3Cl)nn12)c1nc2ccccc2[nH]1
inactive: [8] 10.9%
active: [1] -29.7% | [2] -36.7% | [3] -72.6% | [4] -83.2% | [5] -89.7% | [6] -54.2% | [7] -74.9% | [9] 1.48%

CN1C(=O)C(=Cc2cn(Cc3ccccc3)c3ccc(Br)cc23)C(=O)N(C)C1=O
active: [7] -91.3%
inactive: [1] 108% | [2] 96.6% | [3] 90.1% | [4] 58.3% | [5] 96.3% | [6] 97.1% | [8] 101% | [9] 87.6%

Cc1c(C(N)=O)sc2c1C(=O)N(Cc1ccccc1)C1=NN=C(c3ccc(Cl)cc3)CN12
inactive: [1] 62.7% | [2] 61.5% | [3] 26.3% | [4] 59.4% | [5] 21.9% | [6] 18.6% | [7] 105%

c1ccc(-c2nn[nH]n2)c(-c2ccc(CN3CCN(c4nsc5ccccc45)CC3)cc2)c1
inactive: [1] 106% | [2] 92.6% | [3] 103% | [4] 103% | [5] 98.7% | [6] 84% | [7] 85.1%

COc1ccc2c(c1)nc(N)c1c3ccccc3cn21
inactive: [1] 72.7% | [2] 89.6% | [3] 59% | [4] 125% | [5] 81.1% | [6] 68.5% | [7] 75.2% | [8] 74.5% | [9] 73.8%

COC(=O)[C@]1(CCSC)N[C@H](c2cn(-c3ccccc3)nc2C)[C@@H]2C(=O)N(c3ccccc3)C(=O)[C@@H]21
inactive: [1] 107% | [2] 103% | [3] 90.9% | [4] 118% | [5] 113% | [6] 101% | [7] 93%

Cn1cc(-c2nc(-c3c[nH]c4ncccc34)cs2)c2cccnc21
inactive: [1] 50.5% | [2] 84.4% | [3] 52.9% | [4] 31% | [5] 41.4% | [6] 28.3% | [7] 50.1% | [8] 65.3% | [9] 69.3%

c1cncc(CNc2ccccc2-c2nnc(Nc3ccc4c(c3)OCO4)o2)c1
active: [6] 9.02% | [7] -0.133%
inactive: [1] 35.3% | [2] 28.8% | [3] 40.7% | [4] 50% | [5] 32.2% | [8] 19%

CC(c1ccccn1)C(C)(O)C(C)c1ccccn1 (centres undefined)
inactive: [1] 95.3% | [2] 103% | [3] 90.2% | [4] 99.6% | [5] 103% | [6] 104% | [7] 105% | [8] 114%

O=C(CCc1nnc2sc(Cc3ccccc3Cl)nn12)c1nc2ccccc2[nH]1
inactive: [1] 91.7% | [2] 91.8% | [3] 63% | [4] 144% | [5] 84.7% | [6] 89% | [7] 92.3% | [8] 96.1% | [9] 72.9%

CCCCCCCCCCC[C@@H](C[C@H]1OC(=O)[C@H]1CCCCCC)OC(=O)[C@@H](CC(C)C)NC=O
inactive: [1] 95.6% | [2] 43.9% | [3] 19% | [4] 94.7% | [5] 62.7% | [6] 54.7% | [7] 84.5% | [8] 27.6% | [9] 13.1%

CCSc1nnc2n(Cc3ccccc3)c(=O)c3c(C)c(C(N)=O)sc3n12
inactive: [1] 99% | [2] 103% | [3] 67% | [4] 111% | [5] 93.7% | [6] 85.8% | [7] 84.2%

Cn1cc(-c2csc(-c3cn(C)c4ncccc34)n2)c2cc(F)cnc21
inactive: [1] 77.7% | [2] 88.9% | [3] 99.1% | [4] 104% | [5] 94.4% | [6] 66% | [7] 72.9% | [8] 67.4% | [9] 80.1%

CC(=O)Oc1c(C)c(OC(C)=O)c2c(c1C(C)=O)OC1CC(=O)C(C(C)=O)=C(O)C21C (centres undefined)
inactive: [1] 96.9% | [2] 95.5% | [3] 89% | [4] 109% | [5] 97% | [6] 99.3% | [7] 136% | [8] 102% | [9] 64%

Cc1ccsc1/C=C/C1=NCCCN1C
inactive: [1] 99.5% | [2] 95.3% | [3] 80% | [4] 104% | [5] 101% | [6] 97.1% | [7] 113% | [8] 81% | [9] 95%

COc1cc2cn3c4ccc(O)cc4nc(N)c3c2cc1OC
active: [3] 1.49% | [5] -3.69% | [6] -4.04% | [7] -14.4% | [9] 8.22%
inactive: [1] 48.7% | [2] 18.6% | [4] 50.4% | [8] 21.1%

COC1CC2CCC(C)C(O)(O2)C(=O)C(=O)N2CCCCC2C(=O)OC(C(C)CC2CCC(O)C(OC)C2)CC(=O)C(C)C=C(C)C(O)C(OC)C(=O)C(C)CC(C)/C=C/C=C/C=C1C (centres undefined)
inactive: [1] 30.3% | [2] 48.2% | [3] 21.5% | [4] 49.7% | [5] 40.3% | [6] 49% | [8] 37.9% | [9] 21.4%
active: [7] -5.92%
